Results published in publication PMC7862700, “An all-to-all approach to the identification of sequence-specific readers for epigenetic DNA modifications on cytosine”.

Tests used:
Experiment in all cases: DAPPL (digital affinity profiling via proximity ligation, sequencing); 10 mM Tris-HCl pH 7.5, 50 mM NaCl, 1 mM DTT, 4% glycerol, room temperature, 30 min; GST-TFs on glutathione beads, 16-mer random dsDNA library, 0.1% formaldehyde crosslink after washing; high values mean tight binding
Settings in all cases: protein: recombinant; tags: N-terminal GST; dsDNA, one strand shown
[1] = target: T1, ELK4 (Homo sapiens, UniProt P28324-2 1-405)
T1 sequence: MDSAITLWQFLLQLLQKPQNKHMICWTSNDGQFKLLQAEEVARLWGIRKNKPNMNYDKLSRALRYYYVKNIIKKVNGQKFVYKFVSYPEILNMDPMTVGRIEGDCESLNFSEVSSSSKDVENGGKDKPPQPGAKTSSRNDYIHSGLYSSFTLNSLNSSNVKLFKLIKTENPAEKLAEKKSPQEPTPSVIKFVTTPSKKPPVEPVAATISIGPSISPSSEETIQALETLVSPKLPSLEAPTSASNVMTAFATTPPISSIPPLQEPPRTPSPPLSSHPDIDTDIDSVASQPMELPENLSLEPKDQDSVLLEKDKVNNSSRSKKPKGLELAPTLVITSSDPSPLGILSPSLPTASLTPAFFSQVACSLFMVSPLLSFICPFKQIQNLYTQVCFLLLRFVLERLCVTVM
Summary of the method: (§1)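 GST fusions of human transcription factors were expressed in yeast and captured with glutathione beads. Once given DNA barcodes and pooled alongside a tag-only sample, they were incubated for 30 min at room temperature with 200 nmole of a random double-stranded 16-mer DNA library in Tris/NaCl/DTT/glycerol buffer, then washed, crosslinked (0.1% formaldehyde), proximity-ligated, PCR-amplified and sequenced on an Illumina NextSeq500. The binding signal of each hexamer is its read frequency for a factor divided by its frequency for the tag-only sample.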

[2] = target: T2, ELF3 (Homo sapiens, UniProt P78545 1-371)
T2 sequence: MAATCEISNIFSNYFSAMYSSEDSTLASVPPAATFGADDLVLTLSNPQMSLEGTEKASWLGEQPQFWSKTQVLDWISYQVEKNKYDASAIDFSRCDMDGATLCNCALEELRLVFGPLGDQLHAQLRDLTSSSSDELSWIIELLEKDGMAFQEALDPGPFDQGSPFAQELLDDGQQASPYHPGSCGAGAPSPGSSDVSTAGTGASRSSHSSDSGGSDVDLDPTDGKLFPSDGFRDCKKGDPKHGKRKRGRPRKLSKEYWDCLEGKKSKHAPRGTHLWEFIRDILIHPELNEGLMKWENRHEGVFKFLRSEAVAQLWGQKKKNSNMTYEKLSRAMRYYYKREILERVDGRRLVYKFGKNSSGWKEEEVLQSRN
Summary of the method: as §1

[3] = target: ETV1 (Homo sapiens, UniProt P50549 1-477)
Sequence of ETV1 (P50549 whole entry): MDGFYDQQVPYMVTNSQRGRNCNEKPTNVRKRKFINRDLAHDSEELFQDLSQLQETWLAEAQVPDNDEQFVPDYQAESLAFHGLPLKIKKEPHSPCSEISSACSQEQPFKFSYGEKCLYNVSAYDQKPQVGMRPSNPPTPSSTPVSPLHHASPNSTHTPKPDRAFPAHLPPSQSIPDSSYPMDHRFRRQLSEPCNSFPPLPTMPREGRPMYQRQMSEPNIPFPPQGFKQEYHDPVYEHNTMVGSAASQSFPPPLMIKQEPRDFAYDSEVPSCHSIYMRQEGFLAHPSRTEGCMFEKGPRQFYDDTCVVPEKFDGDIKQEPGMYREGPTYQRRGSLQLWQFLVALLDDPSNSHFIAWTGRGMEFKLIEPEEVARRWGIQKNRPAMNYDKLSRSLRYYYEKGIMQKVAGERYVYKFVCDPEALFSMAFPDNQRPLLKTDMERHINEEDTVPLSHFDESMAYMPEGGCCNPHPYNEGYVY
Summary of the method: as §1

[4] = target: T3, ERF (Homo sapiens, UniProt P50548 1-548)
T3 sequence: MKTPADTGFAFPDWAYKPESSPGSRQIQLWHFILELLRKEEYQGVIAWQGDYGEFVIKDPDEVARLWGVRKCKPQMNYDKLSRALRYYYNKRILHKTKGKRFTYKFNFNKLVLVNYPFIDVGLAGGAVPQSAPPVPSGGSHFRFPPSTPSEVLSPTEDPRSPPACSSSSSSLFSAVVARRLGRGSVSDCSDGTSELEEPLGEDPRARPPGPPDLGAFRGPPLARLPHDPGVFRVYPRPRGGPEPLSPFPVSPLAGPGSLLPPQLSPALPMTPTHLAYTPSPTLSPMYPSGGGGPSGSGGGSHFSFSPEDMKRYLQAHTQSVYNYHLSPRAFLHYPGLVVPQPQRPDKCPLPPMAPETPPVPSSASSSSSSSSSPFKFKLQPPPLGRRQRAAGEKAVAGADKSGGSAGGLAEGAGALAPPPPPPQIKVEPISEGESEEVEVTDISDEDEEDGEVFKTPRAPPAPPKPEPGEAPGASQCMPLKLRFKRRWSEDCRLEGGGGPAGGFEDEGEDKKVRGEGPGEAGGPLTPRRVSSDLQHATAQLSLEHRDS
Summary of the method: as §1

[5] = target: T4, ETV3L (Homo sapiens, UniProt Q6ZN32 1-361)
T4 sequence: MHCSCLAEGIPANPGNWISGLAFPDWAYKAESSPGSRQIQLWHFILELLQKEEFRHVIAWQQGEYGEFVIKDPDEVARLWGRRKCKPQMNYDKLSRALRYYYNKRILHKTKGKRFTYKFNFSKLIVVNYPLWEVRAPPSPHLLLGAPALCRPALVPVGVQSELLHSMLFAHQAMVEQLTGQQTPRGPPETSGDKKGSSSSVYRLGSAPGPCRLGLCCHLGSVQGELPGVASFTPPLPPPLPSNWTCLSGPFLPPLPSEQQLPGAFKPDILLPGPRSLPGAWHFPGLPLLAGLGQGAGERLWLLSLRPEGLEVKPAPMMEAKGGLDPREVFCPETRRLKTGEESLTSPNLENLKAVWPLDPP
Summary of the method: as §1

[6] = target: T5, ETS2 (Homo sapiens, UniProt P15036 1-469)
T5 sequence: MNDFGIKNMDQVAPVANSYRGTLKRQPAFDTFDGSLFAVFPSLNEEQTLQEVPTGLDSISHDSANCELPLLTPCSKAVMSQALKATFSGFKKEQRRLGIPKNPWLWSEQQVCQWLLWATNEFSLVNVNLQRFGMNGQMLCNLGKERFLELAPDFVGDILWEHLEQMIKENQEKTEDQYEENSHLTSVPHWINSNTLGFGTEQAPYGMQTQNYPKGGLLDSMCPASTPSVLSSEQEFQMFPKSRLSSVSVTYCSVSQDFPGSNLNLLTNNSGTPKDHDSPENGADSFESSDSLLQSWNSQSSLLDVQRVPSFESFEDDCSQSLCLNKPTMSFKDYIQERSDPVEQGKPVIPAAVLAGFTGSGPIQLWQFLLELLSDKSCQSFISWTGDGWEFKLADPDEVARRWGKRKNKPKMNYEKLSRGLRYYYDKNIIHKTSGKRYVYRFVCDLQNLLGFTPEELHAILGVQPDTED
Summary of the method: as §1

[7] = target: T6, SPDEF (Homo sapiens, UniProt O95238 1-335)
T6 sequence: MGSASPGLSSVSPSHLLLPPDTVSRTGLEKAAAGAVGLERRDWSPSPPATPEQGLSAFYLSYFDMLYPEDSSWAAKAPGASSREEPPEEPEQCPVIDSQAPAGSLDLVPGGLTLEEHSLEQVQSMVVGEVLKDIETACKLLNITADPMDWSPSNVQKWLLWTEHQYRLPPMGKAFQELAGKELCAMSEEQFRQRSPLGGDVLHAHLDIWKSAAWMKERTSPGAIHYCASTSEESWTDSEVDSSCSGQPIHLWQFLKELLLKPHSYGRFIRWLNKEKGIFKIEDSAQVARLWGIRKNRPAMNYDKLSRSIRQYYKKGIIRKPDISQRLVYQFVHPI
Summary of the method: as §1

[8] = target: T7, ETV7 (Homo sapiens, UniProt Q9Y603 1-341)
T7 sequence: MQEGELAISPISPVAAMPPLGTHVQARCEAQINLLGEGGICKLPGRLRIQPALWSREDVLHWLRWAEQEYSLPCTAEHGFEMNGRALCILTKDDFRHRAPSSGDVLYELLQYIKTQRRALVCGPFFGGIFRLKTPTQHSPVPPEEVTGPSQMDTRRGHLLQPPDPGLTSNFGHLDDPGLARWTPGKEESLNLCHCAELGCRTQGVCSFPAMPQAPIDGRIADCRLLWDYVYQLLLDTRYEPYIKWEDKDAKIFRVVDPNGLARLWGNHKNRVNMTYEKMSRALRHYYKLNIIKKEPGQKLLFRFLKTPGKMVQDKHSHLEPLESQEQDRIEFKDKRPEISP
Summary of the method: as §1

[9] = target: T8, ETV3 (Homo sapiens, UniProt P41162-2 1-143)
T8 sequence: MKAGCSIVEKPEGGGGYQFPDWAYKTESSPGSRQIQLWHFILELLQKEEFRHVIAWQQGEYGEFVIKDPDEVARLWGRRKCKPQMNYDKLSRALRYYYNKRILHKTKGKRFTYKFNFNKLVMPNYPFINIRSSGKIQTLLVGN
Summary of the method: as §1

[10] = target: ETV6 (Homo sapiens, UniProt P41212 1-452)
Sequence of ETV6 (P41212 whole entry): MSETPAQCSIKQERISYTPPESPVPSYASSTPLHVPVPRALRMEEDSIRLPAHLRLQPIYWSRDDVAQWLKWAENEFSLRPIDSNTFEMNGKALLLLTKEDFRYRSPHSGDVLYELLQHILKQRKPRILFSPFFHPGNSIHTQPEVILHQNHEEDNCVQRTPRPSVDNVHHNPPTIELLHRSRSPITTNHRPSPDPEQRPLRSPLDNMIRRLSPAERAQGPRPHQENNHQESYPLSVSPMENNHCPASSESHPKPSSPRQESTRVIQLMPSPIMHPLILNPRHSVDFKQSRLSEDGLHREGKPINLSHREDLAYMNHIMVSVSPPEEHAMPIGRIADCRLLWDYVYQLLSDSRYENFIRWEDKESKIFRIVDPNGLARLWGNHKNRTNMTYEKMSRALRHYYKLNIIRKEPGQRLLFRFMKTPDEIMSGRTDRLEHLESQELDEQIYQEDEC
Summary of the method: as §1

For TGTAAG, the binding signal [1] was 1.06 fold enrichment (6-mer frequency, TF over GST control), the binding signal [2] was 1.3 fold enrichment (6-mer frequency, TF over GST control) and the binding signal [3] was 1.06 fold enrichment (6-mer frequency, TF over GST control). The binding signal [4] was 1.11 fold enrichment (6-mer frequency, TF over GST control), the binding signal [5] was 1.03 fold enrichment (6-mer frequency, TF over GST control) and the binding signal [6] was 1.04 fold enrichment (6-mer frequency, TF over GST control). For the same sequence, the binding signal [7] was 1.13 fold enrichment (6-mer frequency, TF over GST control), the binding signal [8] was 1.04 fold enrichment (6-mer frequency, TF over GST control) and the binding signal [9] was 1.17 fold enrichment (6-mer frequency, TF over GST control). For the same sequence, the binding signal [10] was 1.14 fold enrichment (6-mer frequency, TF over GST control).
